We go through 20 molecules from PubChem BioAssay AID1224860 (National Center for Advancing Translational Sciences (NCATS), 2016).

A short description of the test: Compound cytotoxicity measured by an ATP content assay as a counter-screen for lead compounds in human iPSC derived neural progenitor cells (hNPCs). Conditions: human iPSC-derived NPC viability, ATP luminescence; series mostly up to 46.1 µM. The gist of the method: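 Viability read as luminescent ATP content, 10 min at RT after reagent. Compound incubation of 6, 24 or 72 h on human iPSC-derived neural progenitors pre-cultured 16–20 h; values are percent inhibition.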

Inconclusive results are not listed. Entries that show only a call come without a potency. The source made the active and inactive calls. Calls come from the whole dose curve; as a rule, active = well fitted cell-killing curve with a large enough effect; inconclusive = small, poorly fitted or top-dose-only effect; inactive = flat fitted curve, though single readings scatter.

As for `CN(C)CCCSc1ccccc1NC(=O)/C=C/c1ccccc1`, the Potency result is “inactive”. For `N#C/C(=C\c1ccc(O)c(O)c1)C(=O)Nc1ccccc1`, the Potency result was “inactive”.

With `NC(=O)c1cccc2[nH]c(-c3ccc([C@H]4CCCN4)cc3F)nc12`, the Potency is 4.35 µM (active). With `CC(C)c1ccc2oc3nc(N)c(C(=O)O)cc3c(=O)c2c1`, the Potency is 3.46 µM (active).

Regarding `O=c1oc2cc(O)ccc2s1`, the Potency result is “inactive”. To `Cc1[nH]c(C=C2C(=O)Nc3ccccc32)c(C)c1CCC(=O)O` belongs “inactive”; to `CS(=O)(=O)c1ccc(-c2cn3ccccc3n2)cc1`, 7.74 µM (active); to `Oc1cc(O)cc(/C=C/c2ccc(O)c(O)c2)c1`, 7.74 µM (active).

For `Nc1cc(C(F)(F)F)ccc1S`, the Potency is 19.5 µM (active). `CCOC1OC(=O)C[C@H]1NC(=O)[C@@H]1CCCN1C(=O)[C@@H](NC(=O)c1ccc(N)c(Cl)c1)C(C)(C)C` (stereo not given in full): the Potency entry is “inactive”. To `COc1ccc(-c2cc(=S)ss2)cc1` belongs “inactive”; to `CCCCCCCC/C=C/C(=O)O`, “inactive”. With `CN1CC(=O)N/C1=N/C(=O)Nc1cccc(Cl)c1`, the Potency result is “inactive”. In the case of `O=C(Nc1ncc([N+](=O)[O-])s1)c1cccs1`, the Potency entry is “inactive”.

Consider `CC(=O)Oc1cccc2c1C(=O)c1c(OC(C)=O)cc(C(=O)O)cc1C2=O`, for which the Potency result was “inactive”. Consider `CC(C(=O)O)c1ccc(-c2ccccc2)c(F)c1` (stereo not given), for which the Potency result was “inactive”.

For the molecule `O=C(O)Cc1ccc(-c2ccccc2)cc1`, the Potency result was “inactive”. Turning to `Cc1c(N)c(=O)n(-c2ccccc2)n1C`, the Potency entry was “inactive”. For `COc1ccc(CC2=NN3C([C@@H](CCc4ccccc4)[C@@H](C)O)=NC(C)C3C(=O)N2)cc1OC` (stereo not given in full), the Potency entry is “inactive”.

Turning to `CNC(=O)c1ccccc1Sc1ccc2c(/C=C/c3ccccn3)n[nH]c2c1`, the Potency was 7.74 µM (active).
